The source of these data is PubChem BioAssay AID504832 (National Center for Advancing Translational Sciences (NCATS), 2011).

Several values for one entry are separate records, joined by “and”; a condition that tells them apart may be missing. Identical values can stand only once. Out of some 310,000 compounds screened, about 18,000 (5.8%) were called active. Entries that show only a call come without a potency. Not shown: some 22% with an inconclusive outcome. The sample holds actives, similar compounds and a random draw of the others, so the mix is not that of the screen. Calls follow the shape of the dose curve; as a rule, active = well fitted inhibition curve with a large enough effect; inconclusive = small, poorly fitted or top-dose-only effect, or another doubt; inactive = no such curve, though single readings can be large or run the other way. The source holds several records for some structures; these can differ, active in one and inactive in another.
Potency is read from the fitted curve at half-maximal effect.

This experiment is described as follows: Primary qHTS for delayed death inhibitors of the malarial parasite plastid, 48 hour incubation. Particulars: P. falciparum luciferase growth in erythrocytes; series mostly up to 28.7 µM. The text has this:
The goal of this screen is to discover new antimalarial compounds that act by inhibiting the development of the apicoplast in the malarial parasite Plasmodium falciparum. The biochemical processes that make this organelle essential for erythrocytic stage parasites are not well understood. However, antibiotics such as azithromycin and tetracycline, which target the apicoplast translational machinery, have a potent antimalarial effect.
We have developed a cell-based assay that measures parasite growth based on the expression of an integrated copy of a firefly luciferase reporter. To detect small molecules that cause this "delayed death" phenotype, erythrocytes infected with the luciferase-expressing parasites were incubated with compounds for either one or two generations, corresponding to 48 and 96 hours, respectively. Compounds that inhibit parasite growth in the second generation, but not the first, should be enriched in antimalarials that target the apicoplast. Growth inhibition is detected by a decrease in luciferase activity.
Assay Provider: David Fidock and Eric Ekland, Columbia University
Keywords: NIH Roadmap, MLPCN, MLI, MLSMR, qHTS, NCGC, qHTS, malaria, luciferase, viability
Four microliters of culture medium (RPMI 1640 with 0.5% w/v Albumax (GIBCO), 24 mM sodium bicarbonate and 10 ug/mL gentamycin) were dispensed by a Multi-drop Combi into white solid 1536-well plates (Grenier) and 23 nL compound was added by a pin tool. Four microliters of infected erythrocytes (2% hematocrit, 0.1% parasitemia final concentration) in culture medium were dispensed and the plates incubated for 48 hours at 37 C in 5% CO2. Two microliters of luciferase detection reagent was added and luminescence was detected by a ViewLux (PerkinElmer) reader.
On the technique in general: In qHTS, concentration-response curves come from the screen itself.
Regarding `Cc1ccc2nc3n(c(=O)c2c1)CCC3`, the Potency entry is “inactive”. With `N=c1oc2ccccc2cc1C(=O)N/N=C/c1ccccc1` the entry was “inactive”. To `Cc1cccc(C(=O)Nc2ccc(C(=O)N/N=C/c3cccc(C)n3)cc2)c1` belongs “inactive”; to `Cc1cccc(NC(=O)NC2(C)CCS(=O)(=O)C2)c1` (stereo not given), “inactive”. With `COc1ccccc1-c1sc2ccccc2c1-c1ccc(C(C)=O)cc1`, the Potency result was “inactive”. To `Cc1cccc(OCC(=O)NCCCNC(=O)c2ccccn2)c1` belongs “inactive”; to `COc1cccc(C(=O)Nc2ccc(N3CCN(C(=O)c4ccco4)CC3)cc2)c1`, “inactive”. In the case of `O=C(Cc1ncc(C(F)(F)F)cc1Cl)Nc1cccc(Br)c1`, the Potency result is “inactive”. For the compound `CC1CCN(C(=O)Cn2nnnc2CN2CCOCC2)CC1`, the Potency entry is “inactive”. Regarding `COc1ccccc1NC(=O)N1CCCC1C(=O)NCc1cccs1` (stereo not given), the Potency entry was “inactive”. For the compound `O=C(COC(=O)c1ccc(F)cc1)NCCCc1ccccc1`, the Potency result was “inactive”. In the case of `CCOc1ccc(OCC)c(NC(=O)CCS(=O)(=O)c2ccc(C)cc2)c1`, the Potency entry was “inactive”.

In the case of `O=C(/C=C/c1ccc(Cl)cc1Cl)NCc1ccco1`, the Potency was 11.7 µM (active).

For `N/C(=N/O)c1cccn1Cc1ccccc1[N+](=O)[O-]`, the Potency result is “inactive”. Turning to `Cc1ccc(C(=O)N/C(=C\c2cn(C)c3ccccc23)C(=O)N2CCN(C)CC2)cc1`, the Potency result is “inactive”.

`CCc1ccc(NC(=O)N[C@H](C(=O)O)C(C)CC)cc1` (stereo not given in full): the Potency result was “inactive”. With `CCCCCc1ccc(-c2ccc(OCC)cc2)nc1` the entry was “inactive”. For the compound `COc1ccc2[nH]c(=O)c(CN(CC3CCCO3)C(=O)Nc3ccccc3)cc2c1` (stereo not given), the Potency result was “inactive”. Consider `COc1ccc(-c2cc3ncccc3cn2)cc1`, for which the Potency entry is “inactive”. Take `Cc1ccc(S(=O)(=O)N2CCN(C(=O)c3ccc(-n4cncn4)c([N+](=O)[O-])c3)CC2)cc1`: the Potency result was “inactive”. Turning to `COc1ccc(CCNCC(O)Cn2ccc3ccccc32)cc1OC` (stereo not given), the Potency was 10.4 µM (active). As for `Cc1ccn2c(=O)nc(SCC(=O)NCc3ccc(F)cc3)nc2c1`, the Potency entry was “inactive”. `CN(CC#CCC(c1ccccc1)c1ccccc1)C(C)(C)C`: the Potency is 9.28 µM (active). To `COc1cc2c(C(=O)N(C)c3cc(Cl)ccc3OC)cn(C)c(=O)c2cc1OC` belongs “inactive”; to `Cc1c(NC(=O)Nc2cccc([N+](=O)[O-])c2)c(=O)n(-c2ccccc2)n1C`, “inactive”; to `Cc1cccc(NS(=O)(=O)c2ccc(C(=O)NCC(C)(C)N3CCOCC3)cc2)c1C`, “inactive”. With `CC(C)n1c(=O)c(C=Nc2ccc(Br)cc2)c(O)n(Cc2ccco2)c1=O`, the Potency is 13.1 µM (active). With `O=C(N/N=C/c1ccccn1)c1cccnc1`, the Potency result was “inactive”. In the case of `CCn1ccnc1CN(C)C(=O)c1cc(COc2ccc(Cl)cc2OC)on1`, the Potency result is “inactive”. Turning to `CCOc1ccc(OCc2ccc(C(=O)N(C)c3ccccc3)o2)cc1`, the Potency result is “inactive”.

Take `COc1ccc(-n2nc(C(=O)NCC(=O)N3CCC(C(N)=O)CC3)c3ccccc3c2=O)cc1OC`: the Potency entry was “inactive”.

As to `Cc1cc(=O)oc2c3c(cc(OCC(=O)NCCC(=O)N[C@@H](C)C(=O)O)c12)OC(C)(C)CC3`, the Potency result was “inactive”. Turning to `COc1ccccc1C(=O)NCCC(=O)NC(C)CCc1ccccc1` (stereo not given), the Potency result is “inactive”. As for `Cc1nnc(SCC(=O)Nc2ccc(S(=O)(=O)Nc3ccc(Cl)nn3)cc2)s1`, the Potency entry was “inactive”.

With `N#Cc1ccc(C(=O)OCC(=O)NC(=O)NC2CCCCC2)cc1`, the Potency entry is “inactive”. With `CC(=O)NCC(=O)N1CCC(n2nccc2NC(=O)CCCc2ccccc2)CC1` the entry was “inactive”; with `CCCCOC(=O)Nc1nnc(CC(=O)NCc2ccccc2)s1`, “inactive”; with `CCC(c1nnnn1Cc1ccccc1)N(Cc1cc2cc(OC)ccc2[nH]c1=O)CC1CCCO1` (stereo not given), 5.86 µM (active).

As for `CCC(c1nnnn1Cc1ccco1)N(Cc1cc2cc(OC)ccc2[nH]c1=O)C1CCCCC1` (stereo not given), the Potency is 11.7 µM (active). To `CCN(CC)C(=O)N(CC)Cc1ccccc1` belongs “inactive”.

With `c1ccc2cc(CCCc3cc4ccccc4cn3)ncc2c1`, the Potency entry was “inactive”. With `COc1ccccc1NC(=S)NC(=O)C(C)C` the entry was “inactive”; with `CC(=O)Oc1ccc(N(C(C)=O)S(=O)(=O)c2ccc3ccccc3c2)cc1Br`, “inactive”. As for `O=C(N/N=C/c1cccnc1)c1cc2ccccc2cc1O`, the Potency is 2.94 µM (active).

Take `COC(=O)COc1ccc2c(=O)c(Oc3ccccc3Br)coc2c1`: the Potency entry is “inactive”. To `COc1ccccc1C(=O)N(Cc1ccc(C)o1)C1CCS(=O)(=O)C1` (stereo not given) belongs “inactive”; to `CC1CCN(C(=O)Cn2cc(C(=O)c3ccco3)c3ccccc32)CC1`, 9.28 µM (active); to `O=C(/C=C/c1cccc([N+](=O)[O-])c1)OCC(=O)N1CCOCC1`, “inactive”. With `Cc1c(C(C)CCCO)oc(=O)c2c1Oc1c(C)c(C(C)C[C@@H](C)O)oc(=O)c1C2` (stereo not given in full) the entry was “inactive”; with `O=C(CN1C(=O)CC(c2ccccc2)=Nc2ccccc21)NC1CCCCC1`, 9.28 µM (active); with `CC(=O)Oc1cccc(N2C(=O)CC(Nc3ccc(N4CCOCC4)cc3)C2=O)c1` (stereo not given), “inactive”.

`COc1ccc(-c2nc(SCC(=O)N3CCCC3)n[nH]2)cc1`: the Potency result was “inactive”. On to `CSc1ncc(C(=O)Nc2ccc(C)cc2C)c(C)n1`, for which the Potency result is “inactive”. Take `COc1ccc(C(C)=O)cc1COc1ccc(Cl)c(C)c1`: the Potency result was “inactive”. With `O=C(NCc1ccccn1)Nc1ccc(F)cc1` the entry was “inactive”; with `CCC(C)c1ccc(NC(=S)N2CCCC2)cc1` (stereo not given), “inactive”. Consider `CCN(CC(=O)NCc1ccco1)S(=O)(=O)c1ccc(F)cc1`, for which the Potency result is “inactive”. In the case of `O=C(/C=C/c1ccc(Cl)c([N+](=O)[O-])c1)c1cccnc1`, the Potency result is “inactive”. As to `CCC(=O)N(CCc1ccccc1)Cc1cc2cc(C)ccc2[nH]c1=O`, the Potency entry is “inactive”. With `CCN(CC)CCCN=Cc1c(O)n(-c2ccc(C)cc2)c(=O)c2ccccc12` the entry was “inactive”; with `O=C1CCC(C(=O)N2CCCCO2)CN1Cc1cccc(C(F)(F)F)c1` (stereo not given), “inactive”. As for `CC(C)(C)C(=O)CN1C2=NCCN2c2ccccc21`, the Potency result was “inactive”.

Turning to `Cc1sc2ncnc(N3CCC(C(=O)NNC(=O)c4ccc(F)cc4)CC3)c2c1C`, the Potency was 11.7 µM (active). With `CCN(CC(=O)Nc1ccccc1C(F)(F)F)C(=O)C1CCN(C(=O)Nc2ccccc2)CC1` the figure was 11.7 µM (active).

Turning to `CCN(CC(=O)Nc1cccc(S(N)(=O)=O)c1)Cc1nc2ccccc2c(=O)[nH]1`, the Potency entry was “inactive”. To `O=C(CN1CCN(C2CCS(=O)(=O)C2)CC1)N1N=C(c2ccc(Cl)cc2)CC1c1ccco1` (stereo not given) belongs “inactive”; to `CC(C)c1ccc(S(=O)(=O)N2CCN(C(=O)c3ccc(N4CCCC4)c([N+](=O)[O-])c3)CC2)cc1`, “inactive”.

Consider `Cc1cccc(N=C2SC(C)CN2C(=O)CN2C(=O)NC3(CCCC3)C2=O)c1` (stereo not given), for which the Potency entry was “inactive”. To `Fc1ccccc1Cn1cnc(NC(=S)NCCc2ccccc2)n1` belongs “inactive”; to `COc1ccc(NC(=O)c2cc([N+](=O)[O-])ccc2NC(=O)CNC2CCCCC2C)c(OC)c1` (stereo not given), 6.57 µM (active). Take `Cc1sc(NC(=O)c2ccc3ncsc3c2)c(C(N)=O)c1C`: the Potency entry was “inactive”. With `COc1ccc(COC(=O)NC(C(=O)O)c2ccccc2)cc1` (stereo not given), the Potency result was “inactive”. For the compound `O=C(Nc1ncc([N+](=O)[O-])s1)C1COc2ccccc2O1` (stereo not given), the Potency entry was “inactive”.

As to `COc1cccc(CNc2ncc(-c3ccccc3)n2C)c1`, the Potency entry was “inactive”. For `O=C1C=C(c2cc(C(F)(F)F)cc(C(F)(F)F)c2)C[C@@H](c2ccc3c(c2)OCO3)C1`, the Potency was 8.28 µM (active). To `O=c1oc2ccccc2c(NC2CCCCC2)c1NS(=O)(=O)c1ccc(Cl)cc1` belongs “inactive”; to `CC(CN1CCCCC1)c1ccccc1` (stereo not given), “inactive”. As for `COc1cc(C)cc(CN2CCC(Cc3ccccc3)CC2)c1O`, the Potency is 0.928 µM (active). As for `O=C(Nc1cccc(-c2nnc(-c3ccccc3)o2)c1)C1CCCO1` (stereo not given), the Potency result is “inactive”. On to `O=C(O)CSc1c2c(nc3cc(C(=O)Nc4cccc(C(F)(F)F)c4)ccc13)CCCC2`, for which the Potency result is “inactive”. With `CC1=CCC2C(=O)N(c3cccc(C(=O)NC(C)c4ccccc4)c3)C(=O)C2C1` (stereo not given) the entry was “inactive”. Take `COc1ccc(/C=C/C(=O)Nc2cccnc2)cc1OC`: the Potency result is “inactive”. In the case of `N#Cc1ccc(OCC(=O)NC(=O)NC2CCS(=O)(=O)C2)cc1` (stereo not given), the Potency result was “inactive”. To `O=C(CCc1ccccc1)Nc1cccc(-c2nnc(-c3ccco3)o2)c1` belongs 10.4 µM (active); to `CCOc1ccc(N/C(N)=N/c2nc(C)c(C)c(=O)[nH]2)cc1`, “inactive”.

In the case of `CC(=O)c1ccc(Cc2ncc(C(F)(F)F)cc2Cl)s1`, the Potency is 13.1 µM (active). Turning to `CCC(c1nnnn1Cc1ccco1)N(CCc1ccccc1)Cc1cc2ccc(OC)cc2[nH]c1=O` (stereo not given), the Potency was 5.86 µM (active). Turning to `O=C(/C=C/c1cccc([N+](=O)[O-])c1)N1CCN(Cc2ccccc2)CC1`, the Potency result is “inactive”.

For `CC1(C)NC(=O)N(CC(=O)Nc2cc(C(F)(F)F)cc(C(F)(F)F)c2)C1=O`, the Potency entry is “inactive”. Consider `CC(=O)Oc1cccc(C(=O)Nc2ccccc2NC(=O)c2cccc(OC(C)=O)c2)c1`, for which the Potency entry is “inactive”. On to `CCc1ccc(NC(=O)CN2CCC(C(=O)c3ccc(OC)cc3)CC2)cc1`, for which the Potency result was “inactive”. With `O=C(NCCN1CCN(C(=O)c2cccc([N+](=O)[O-])c2)CC1)C(=O)NCc1ccc(Cl)cc1`, the Potency entry was “inactive”. With `Cc1ccccc1NC(=O)N1CCCC1C(=O)NCc1ccccc1` (stereo not given) the entry was “inactive”; with `O=C(NCc1ccccc1Cl)C1CCN(S(=O)(=O)c2cccc3nonc23)CC1`, “inactive”; with `CN(C(=O)CN(CCO)CC(=O)N(C)C(C)(C)Cc1ccccc1)C(C)(C)Cc1ccccc1`, “inactive and 9.28 µM (active)”.

As for `CCC(C)(NC(=O)c1ccccn1)C(=O)NC1CCCCC1` (stereo not given), the Potency result is “inactive”. For `CCOc1ccc(C(CC(=O)O)NC(=O)Cc2ccccc2)cc1OC` (stereo not given), the Potency entry is “inactive”. In the case of `CCOc1ncccc1C(=O)OCC(=O)Nc1cccc(S(=O)(=O)N2CCCCCC2)c1`, the Potency result is “inactive”. To `Cc1ccc(/C=N/NC(=O)c2cc3ccccc3cc2O)o1` belongs 0.586 µM (active); to `CCN(CC)C(=O)Oc1ccc(Br)cc1C(=O)Nc1ccc(F)c(Cl)c1`, 9.28 µM (active); to `O=Cc1cn(Cc2ccc(F)cc2Cl)c2ccccc12`, “inactive”. With `CCOC(=O)CN1C(=O)N[C@@H](c2ccc(Br)cc2)C(C(C)=O)=C1C` the entry was “inactive”.

For `COc1ccc2[nH]c3c(=O)n(Cc4ccco4)cnc3c2c1`, the Potency entry was “inactive”. With `CN(Cc1ccccc1)C(=O)CCc1ccccc1` the entry was “inactive”; with `OCCN1CCN(c2nnc(-c3ccccc3)c3ccccc23)CC1`, “inactive”.
